Bioassay records (PubChem BioAssay)
Shown are actives, neighbours in structure and some others; about 27% of the full set was active somewhere.
CYP2C9 act: activators of human CYP2C9. P11712. recombinant CYP2C9, luciferin-H conversion, luminescence; hits give high values; factor 1 = untreated enzyme, 0 = blocked. activation factor at 5 µM. 1.4% of 96,000 active. AID 1024;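 active = activation factor of 2 or more for CYP2C9 at a 5 µM dose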;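 note: 0 = sulfaphenazole-blocked wells and 1 = vehicle-only wells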
sEH act: soluble epoxide hydrolase (human) activation | P34913 | purified human sEH enzymatic activity, activator screen | activation, % at 2 µM | 0.04% of 91,000 active; in the data active = activation above about 37%
sEH inh: soluble epoxide hydrolase (human) inhibition; recombinant human sEH enzymatic activity assay; inhibition, % at 2 µM; 0.34% of 91,000 active; AID 707; in the data active = inhibition above about 80%
CYP2C19 inhib: human CYP2C19 inhibition | inhibition, % at 5 µM | P33261 | CYP2C19 Supersomes, luciferin-H EGE luminescence, 30 min | 21% of 96,000 active;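 active = CYP2C19 inhibition above a set limit at 5 µM in the primary screen, cut at about 50% in these data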;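 note: plate controls were negative control wells for no effect and 2.5 mM tranylcypromine positive control for full effect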
Target sequence (P33261 whole entry, looked up): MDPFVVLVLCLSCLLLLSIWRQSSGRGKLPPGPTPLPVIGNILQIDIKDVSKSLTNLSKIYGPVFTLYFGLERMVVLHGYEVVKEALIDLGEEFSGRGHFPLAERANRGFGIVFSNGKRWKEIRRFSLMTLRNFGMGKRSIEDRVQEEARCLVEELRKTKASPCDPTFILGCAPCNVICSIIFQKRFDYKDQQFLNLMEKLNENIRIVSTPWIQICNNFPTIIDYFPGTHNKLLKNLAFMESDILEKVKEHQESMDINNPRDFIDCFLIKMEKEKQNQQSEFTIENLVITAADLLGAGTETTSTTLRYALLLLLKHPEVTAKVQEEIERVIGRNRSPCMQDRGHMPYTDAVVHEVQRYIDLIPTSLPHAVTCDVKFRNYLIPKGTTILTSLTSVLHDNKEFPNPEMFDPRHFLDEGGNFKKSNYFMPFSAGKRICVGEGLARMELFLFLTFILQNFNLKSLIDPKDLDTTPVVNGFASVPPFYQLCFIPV
CYP2C9 inhib: inhibitors of human CYP2C9; P11712; inhibition, % at 5 µM; CYP2C9 Supersomes, luciferin-H conversion, luminescence; 20% of 96,000 active;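 active = blocking of liver enzyme CYP2C9 beyond about 50% at 5 µM, limit read from the data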
CYP2C19 act: cytochrome P450 2C19 (human) activation | AID 1025 | 96,000 tested, under 10 active | recombinant CYP2C19, luciferin-H EGE luminescence; hits give high values; 0 = fully inhibited enzyme, 1 = untreated enzyme | activation factor at 5 µM;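 active = activation factor of at least 2 at 5 µM in the primary screen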;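 note: 0 = wells with 2.5 mM tranylcypromine and 1 = vehicle-only wells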
Active calls of the source: *; . = no result given.

SMILES	CYP2C9 act	sEH act	sEH inh	CYP2C19 inhib	CYP2C9 inhib	CYP2C19 act
O=C1N/C(=N\N=C\c2ccc3ncccc3c2)SC1Cc1ccc(SC(F)F)cc1 (stereo not given)	0.5	13.5	-15.8	-3.9	48.5	1
COc1ccc(-c2coc3cc(O)ccc3c2=O)cc1OC	2.1*	10.8	-10.5	5.4	-106.3	0.9
O=C(Cc1cscn1)c1ccc(O)cc1O	1.2	.	.	-1.5	-16.3	1
CCCN1C(=O)SC(CC(=O)Nc2cccc3ccccc23)C1=O (stereo not given)	.	-3.0	7.0	.	.	.
CCOc1ccc(-c2nc(-c3cccnc3)no2)cc1	.	-5.5	3.1	.	.	.
Cc1ccc(OCc2nc(-c3ccccc3)no2)c(C)c1	0.4	-8.0	7.8	72.3*	58.6*	0.3
COc1ccc2c(-c3ccccc3)cc(N3CCOCC3)nc2c1	0.8	14.0	-12.8	-1.0	23.5	1
COc1ccc(CCNC(=O)CSc2nnnn2-c2ccccc2OC)cc1OC	0.7	-10.9	10.9	31.8	29.0	0.7
CCOc1ccc(S(=O)(=O)Nc2ccccn2)c2ccccc12	0.8	7.9	-8.2	18.6	16.8	0.8
O=C(NCc1ccccc1Cl)c1ccc(Cn2cc(C(F)(F)F)ccc2=O)cc1	0.9	-87.7	88.0*	12.7	13.7	0.9
CCNc1cc(N2CCN(S(=O)(=O)c3ccc4c(c3)CCCC4)CC2)ccc1[N+](=O)[O-]	0.7	-6.9	7.6	54.1*	32.9	0.5
Brc1ccccc1-c1nnc(CSc2nnnn2-c2ccccc2)o1	0.6	-15.0	13.3	92.1*	41.5	0.1
CCn1cc(C(=O)OCC(=O)NCc2ccc3c(c2)OCO3)c(=O)c2ccc(C)nc21	0.7	9.0	-6.8	21.5	26.7	0.8
O=C(COc1ccc(Cl)cc1)Nc1ccccc1N1CCOCC1	1.2	1.0	-1.3	25.5	-19.3	0.7
O=C(CC1(O)C(=O)N(Cc2ccccc2)c2ccccc21)c1ccncc1 (stereo not given)	0.3	3.8	-4.1	95.5*	66.5*	0
CS(=O)(=O)N(CC(=O)N1CCN(c2ccccc2)CC1)c1cccc(Br)c1	2.8*	.	.	64.1*	-179.1	0.4
O=C1c2ccccc2C(=O)N1CC1c2ccccc2CCN1C(=O)N1CCOCC1 (stereo not given)	1.2	-2.9	4.5	27.8	-17.1	0.7
COc1ccc2c(c1)c1nnc(SCC(=O)N3CCCCC3C)nc1n2C (stereo not given)	1	3.0	-3.4	12.4	-0.1	0.9
CCCC(=O)Nc1nnc(CCN2CCCCC2)s1	1.1	8.1	-6.2	-8.1	-10.7	1.1
COc1cc(-c2nnc(COc3ccc4ccccc4c3)o2)cc(OC)c1OC	0.5	2.0	-2.4	45.9	49.1	0.5
CCN1N=C(c2ccccc2)Cn2c1nc1ccccc12	0.3	-5.5	-0.1	57.6*	68.8*	0.4
Fc1ccc(-c2csc3nnc(SCc4cccnc4)n23)cc1	0.9	9.7	-9.0	83.1*	10.2	0.2
COc1ccccc1CN(Cc1nc2ccccc2c(=O)[nH]1)C(=O)Nc1ccccc1C	0.3	1.3	0.7	89.2*	73.2*	0.1
O=c1nc2ccccc2c2n1CC(CN1CCN(c3ccccc3F)CC1)N2 (stereo not given)	0.6	10.6	-7.5	-1.4	36.1	1
O=C(Nc1ccc(Cl)cc1)c1ccc(-n2cncn2)c([N+](=O)[O-])c1	0	-33.5	33.2	100.3*	98.4*	0
SMILES	CYP2C9 act	sEH act	sEH inh	CYP2C19 inhib	CYP2C9 inhib	CYP2C19 act
c1c2c(cc3sc(N4CCOCC4)nc13)OCO2	1	-2.6	1.2	41.6	2.8	0.6
Cc1noc(C)c1COc1cccc(C(=O)Oc2ccc3c(c2)OCO3)c1	0.1	-0.7	3.0	67.1*	88.4*	0.3
CC(NC(=O)C(=O)NN=C1CCCCCCCCCCC1)c1ccccc1 (stereo not given)	1	-19.7	21.7	14.2	-3.0	0.9
Cc1ccc(CC(=O)Nc2cccc(C)n2)cc1	0.8	4.9	0.2	74.5*	22.8	0.3
CC(C)CCOc1ccc(C(=O)O)cc1	0.2	.	.	82.7*	82.7*	0.2
CCN(Cc1nc2ccccc2c(=O)[nH]1)Cc1cc(=O)oc2cc(OC)ccc12	0.5	4.0	-6.1	45.8	51.5*	0.5
CS(=O)(=O)Nc1ccc(C(=O)NC2CCCC2)cc1	1	0.5	-1.2	-9.1	0.0	1.1
COc1ccc(NC(=O)c2cccnc2N2CCCCC2)cc1	.	-0.1	1.5	.	.	.
CCC(c1nnnn1CCOC)N1CCN(c2cccc(C(F)(F)F)c2)CC1 (stereo not given)	0.4	1.1	-1.2	69.3*	55.1*	0.3
